PubChem BioAssay (EPA / NIEHS)
Values joined by “and” are separate entries in the source; they are usually repeats but may differ in a detail not shown here. Identical values can stand only once. Results filed as inconclusive are left out. More than one record can exist for a structure, and the calls need not agree. Active and inactive are the calls of the source. Rule for the calls: active = hit-call score of the fitted dose curve at least 0.9, where 1 is the maximum; inconclusive = response in the unintended direction; inactive = score below 0.9.

What was measured:
[1] = TOX21_p53_BLA_p2_viability: Viability Assessment in the Tox21 HCT-116 p53 Agonism Beta-lactamase Assay, Phase 2 (AID 2283591);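 note: compound exposure lasted 16 h at 37 °C; actives lower the ATP signal meaning cytotoxicity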
Method in brief: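 HCT116 p53-bla cells, 4000/well, dosed after 5 h plating (217-fold dilution of DMSO stocks) and incubated 16 h at 37C. Viability taken as cellular ATP by CellTiter-Glo luminescence after 30 min RT; signal loss marks cytotoxicity.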

[2] = target: Cellular tumor antigen p53 (Homo sapiens) (UniProt P04637); test: TOX21_p53_BLA_p2_ratio: Tox21 HCT-116 p53 Agonism Beta-lactamase Assay, Ratio, Phase 2 (AID 2283592)
Sequence of Cellular tumor antigen p53 (Homo sapiens) (P04637 whole entry, looked up): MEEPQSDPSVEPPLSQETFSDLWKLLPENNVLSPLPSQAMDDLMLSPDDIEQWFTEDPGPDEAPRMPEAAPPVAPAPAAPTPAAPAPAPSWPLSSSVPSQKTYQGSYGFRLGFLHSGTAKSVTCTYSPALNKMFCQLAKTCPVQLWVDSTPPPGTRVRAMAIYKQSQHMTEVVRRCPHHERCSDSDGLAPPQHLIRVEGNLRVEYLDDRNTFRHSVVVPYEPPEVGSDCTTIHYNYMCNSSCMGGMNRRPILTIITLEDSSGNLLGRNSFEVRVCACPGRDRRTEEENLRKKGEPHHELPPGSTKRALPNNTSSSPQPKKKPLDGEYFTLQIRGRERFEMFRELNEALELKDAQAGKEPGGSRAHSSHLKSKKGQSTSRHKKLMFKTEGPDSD
Method in brief: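 Plated HCT116 p53-bla cells (4000/well) received compound after 5 h, then 16 h at 37C/5% CO2. CCF4-AM added, 2 h RT. Ratio of 460 to 530 nm emission taken as the p53 reporter signal.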

[3] = TOX21_p53_BLA_p3_viability: Viability Assessment in the Tox21 HCT-116 p53 Agonism Beta-lactamase Assay, Phase 3 (AID 2283593);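 note: cells exposed to compound for 16 h before reading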
Method in brief: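 HCT116 cells, 4000/well, dosed 5 h after plating by pin transfer (217-fold dilution from DMSO stock) and incubated 16 h at 37C, 5% CO2. Viability read as ATP luminescence with CellTiter-Glo after 30 min at room temperature.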

[4] = target: Cellular tumor antigen p53 (Homo sapiens) (UniProt P04637); test: TOX21_p53_BLA_p3_ratio: Tox21 HCT-116 p53 Agonism Beta-lactamase Assay, Ratio, Phase 3 (AID 2283596)
Method in brief: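 Cells were seeded at 4000/well, rested 5 h at 37C, then dosed with DMSO compound solutions (217-fold dilution) for 16 h. CCF4-AM substrate was loaded for 2 h at room temperature, and the 460/530 nm emission ratio was fitted for gain of signal versus DMSO.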

[5] = TOX21_p53_BLA_p4_viability: Viability Assessment in the Tox21 HCT-116 p53 Agonism Beta-lactamase Assay, Phase 4 (AID 2283597);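 note: hits lower the luminescence signal meaning cytotoxicity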
Method in brief: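 Readout: ATP luminescence (CellTiter-Glo), measured 30 min after reagent addition at RT. The reagent followed a 2 h CCF4-AM incubation, and the cells had been exposed to compound for 16 h at 37C.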

[6] = target: Cellular tumor antigen p53 (Homo sapiens) (UniProt P04637); test: TOX21_p53_BLA_p5_ratio: Tox21 HCT-116 p53 Agonism Beta-lactamase Assay, Ratio, Phase 5 (AID 2283599)
Method in brief: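 HCT-116 p53-bla cells (4000/well) plated 5 h, dosed with compound (217-fold DMSO dilution) for 16 h at 37 C; CCF4-AM substrate 2 h at room temperature. Activity is the 460/530 nm emission ratio (405 nm excitation), fitted in gain-of-signal direction versus DMSO.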

[7] = TOX21_p53_BLA_p5_viability: Viability Assessment in the Tox21 HCT-116 p53 Agonism Beta-lactamase Assay, Phase 5 (AID 2283600)
Method in brief: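 Workflow: seed 4000 cells per well, wait 5 h, add compounds (DMSO, 217-fold dilution), incubate 16 h, load CCF4-AM 2 h, add CellTiter-Glo, read luminescence after 30 min.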

[8] = target: Cellular tumor antigen p53 (Homo sapiens) (UniProt P04637); test: TOX21_p53_BLA_p4_ratio: Tox21 HCT-116 p53 Agonism Beta-lactamase Assay, Ratio, Phase 4 (AID 2283601)
Method in brief: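 HCT-116 p53 beta-lactamase reporter cells (4000/well) preincubated 5 h, then compound (217-fold dilution of DMSO stock) for 16 h at 37C. CCF4-AM substrate added 2 h at room temperature; 460/530 nm emission ratio fitted upward versus DMSO.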

In the case of `COC1=C(OC)C(=O)C(C/C=C(\C)CC/C=C(\C)CC/C=C(\C)CC/C=C(\C)CC/C=C(\C)CC/C=C(\C)CC/C=C(\C)CC/C=C(\C)CC/C=C(\C)CCC=C(C)C)=C(C)C1=O`, the outcome [1] is reported as “inactive”, the outcome [2] is reported as “inactive” and the outcome [3] is reported as “inactive”. For the same compound, the AC50 [4] was 42.8 µM (active), the outcome [4] was “inactive” and the outcome [5] was “inactive”. The outcome [6] was “inactive”, the outcome [7] was “inactive” and the outcome [8] was “inactive”.
In the case of `CCO[Si](C)(CCCOCC1CO1)OCC` (configuration not stated), the outcome [1] is reported as “inactive”, the outcome [2] is reported as “inactive” and the outcome [3] is reported as “inactive”. For the same compound, the outcome [4] was “inactive”, the outcome [5] was “inactive” and the outcome [6] was “inactive”.
In the case of `CCOC(=O)c1c(C)n(C)c2ccc(O)cc12`, the outcome [1] is reported as “inactive”, the outcome [2] is reported as “inactive” and the outcome [3] is reported as “inactive”. The outcome [4] was “inactive”, the outcome [5] was “inactive” and the outcome [6] was “inactive”.
In the case of `O=C(O)c1ccc(S(=O)(=O)N(Cl)Cl)cc1`, the outcome [1] is reported as “inactive”, the AC50 [2] is reported as 64.5 µM (active) and the outcome [2] is reported as “inactive”. For the same compound, the outcome [3] was “inactive”, the outcome [4] was “inactive” and the outcome [5] was “inactive”. The outcome [6] was “inactive” and the outcome [8] was “inactive”.
With `NC(=O)NNc1ccccc1` the outcome [1] was “inactive”, the outcome [2] was “inactive” and the outcome [3] was “inactive”. For the same compound, the AC50 [4] was 0.000125 µM (active), the outcome [4] was “inactive” and the outcome [5] was “inactive”. For the same compound, the outcome [6] was “inactive”, the outcome [7] was “inactive” and the AC50 [8] was 0.0608 nM (active). For the same compound, the outcome [8] was “inactive”.
For `O=C(CCCCCCC(=O)Nc1ccccc1)NO`, the outcome [1] was “inactive”, the AC50 [2] was 420 nM (active) and 686 nM (active) and the outcome [3] was “inactive”. For the same compound, the AC50 [4] was 0.874 µM (active), the outcome [4] was “inactive” and the AC50 [5] was 4.47 µM (active) and 7.11 µM (active). The AC50 [6] was 1.08 µM (active) and 842 nM (active), the outcome [7] was “inactive” and the AC50 [8] was 904 nM (active) and 534 nM (active).
In the case of `CCOc1cccc(N)c1`, the outcome [1] is reported as “inactive”, the outcome [2] is reported as “inactive” and the outcome [3] is reported as “inactive”.
For `Nc1cc(S(=O)(=O)O)ccc1O`, the outcome [1] was “inactive”, the outcome [2] was “inactive” and the outcome [3] was “inactive”. For the same compound, the outcome [4] was “inactive”, the outcome [5] was “inactive” and the outcome [6] was “inactive”.
For `OCc1cc(C(O)CNCCCCCCOCCCCc2ccccc2)ccc1O` (configuration not stated), the outcome [1] was “inactive”, the outcome [2] was “inactive” and the outcome [3] was “inactive”. For the same compound, the outcome [4] was “inactive”, the AC50 [5] was 28.2 µM (active) and the outcome [5] was “inactive”. For the same compound, the outcome [6] was “inactive”, the outcome [7] was “inactive” and the outcome [8] was “inactive”.
For `C[N+]1(CC2COC(c3ccccc3)(c3ccccc3)O2)CCCCC1` (configuration not stated), the outcome [1] was “inactive”, the outcome [2] was “inactive” and the outcome [3] was “inactive”. The outcome [4] was “inactive” and the outcome [5] was “inactive”.
With `COc1cc(/C=C/C(=O)O[C@H]2CC[C@]34C[C@]35CC[C@]3(C)[C@@H]([C@H](C)CCC=C(C)C)CC[C@@]3(C)[C@@H]5CC[C@H]4C2(C)C)ccc1O` the outcome [1] was “inactive”, the outcome [2] was “inactive” and the AC50 [3] was 26.8 µM (active). For the same compound, the outcome [3] was “inactive”, the AC50 [4] was 23 µM (active) and the outcome [4] was “inactive”. For the same compound, the outcome [5] was “inactive”, the AC50 [6] was 13.3 µM (active) and the outcome [6] was “inactive”. The outcome [7] was “inactive” and the AC50 [8] was 6070 nM (active).
In the case of `COCCCC/C(=N\OCCN)c1ccc(C(F)(F)F)cc1`, the outcome [1] is reported as “inactive”, the outcome [2] is reported as “inactive” and the outcome [3] is reported as “inactive”. For the same compound, the outcome [4] was “inactive”, the outcome [5] was “inactive” and the outcome [6] was “inactive”. The outcome [7] was “inactive” and the outcome [8] was “inactive”.
In the case of `COc1ccc2c(c1)OC(C)(C)C(c1ccccc1)C2c1ccc(OCCN2CCCC2)cc1` (configuration not stated), the outcome [1] is reported as “inactive”, the outcome [2] is reported as “inactive” and the AC50 [3] is reported as 35.3 µM (active). The AC50 [4] was 43.8 µM (active), the AC50 [5] was 43.5 µM (active) and the AC50 [6] was 36.7 µM (active). The AC50 [7] was 33.5 µM (active).
With `CC(C)=CCC/C(C)=C/CC/C(C)=C/CC/C(C)=C/CC1=C(C)C(=O)c2ccccc2C1=O` the outcome [1] was “inactive”, the outcome [2] was “inactive” and the outcome [3] was “inactive”. For the same compound, the outcome [4] was “inactive”, the outcome [5] was “inactive” and the outcome [6] was “inactive”. For the same compound, the outcome [7] was “inactive”.
In the case of `O=C(Nc1ccc(Br)cc1)c1cc(Br)c(Br)s1`, the AC50 [1] is reported as 23 µM (active), the outcome [2] is reported as “inactive” and the AC50 [3] is reported as 32.2 µM (active). For the same compound, the AC50 [4] was 18.8 µM (active), the AC50 [5] was 19.5 µM (active) and the AC50 [6] was 19.9 µM (active). The outcome [7] was “inactive” and the outcome [8] was “inactive”.
